Experimental data as given in a collection of fitness landscapes (doi:10.1126/science.1257360).
Over roughly 140,000 sequences, “enrichment ratio after two sorts for PhoP signalling” has its median near 0; the highest 2% begin near 11. The entries come from a sample that favours the highest values as a whole.

B1: PhoQ; a variant is named by its letters at X, in order, P23837 (parent)
chain: MKKLLRLFFPLSLRVRFLLATAAVVLVLSLAYGMVALIGYSVSFDKTTFRLLRGESNLFYTLAKWENNKLHVELPENIDKQSPTMTLIYDENGQLLWAQRDVPWLMKMIQPDWLKSNGFHEIEADVNDTSLLLSGDHSIQQQLQEVREDDDDAEMTHSVAVNVYPATSRMPKLTIVVVDTIPVELKSSYMVWSWFIYVLSANLLLVIPLLWVAAWWSLRPIEALAKEVRELEEHNRELLNPATTRELTSLVRNLNRLLKSERERYDKYRTTLTDLTHSLKTPLXXLQXXLRSLRSEKMSVSDAEPVMLEQISRISQQIGYYLHRASMRGGTLLSRELHPVAPLLDNLTSALNKVYQRKGVNISLDISPEISFVGEQNDFVEVMGNVLDNACKYCLEFVEISARQTDEHLYIVVEDDGPGIPLSKREVIFDRGQRVDTLRPGQGVGLAVAREITEQYEGKIVAGESMLGGARMEVIFGRQHSAPKDE

Variants of: B1
Assay: enrichment ratio after two sorts for PhoP signalling (ratio (wild type AVST 3.29)); higher = more functional
Conditions: with PhoP (E. coli)

| Variant | enrichment ratio |
| --- | --- |
| ALFD | ≤ 0.25 |
| SHFP | 0.324 |
| WCTK | ≤ 0.25 |
| FYGE | ≤ 0.25 |
| MNPG | ≤ 0.25 |
| FEMT | 3.56 |
| ENFC | ≤ 0.25 |
| SYCA | ≤ 0.25 |
| EDSI | ≤ 0.25 |
| QHRI | ≤ 0.25 |
| SHNH | 1.34 |
| QHNS | 5.2 |
| NHNH | ≤ 0.25 |
| QHNH | 13.9 |
| THNH | 16.2 |
| QHNY | 27.5 |
| QHRH | ≤ 0.25 |
| QHGY | 8.42 |
| LVRE | ≤ 0.25 |
| EGNA | ≤ 0.25 |
| TEWG | 3.3 |
| TERM | ≤ 0.25 |
| TEWA | 38.4 |
| TEYL | 13 |
| KSWS | ≤ 0.25 |

| Variant | enrichment ratio |
| --- | --- |
| TEGM | 4.56 |
| TEWS | 28.5 |
| NIYL | ≤ 0.25 |
| TEWM | 73.1 |
| YTYL | ≤ 0.25 |
| TEWR | 6.71 |
| TEWN | 9.81 |
| QHAH | ≤ 0.25 |
| DNQP | ≤ 0.25 |
| LKHW | ≤ 0.25 |
| NWHW | ≤ 0.25 |
| WFMI | ≤ 0.25 |
| IWYG | ≤ 0.25 |
| WQRD | ≤ 0.25 |
| HEYK | ≤ 0.25 |
| RHGY | ≤ 0.25 |
| TERL | ≤ 0.25 |
| KSWD | ≤ 0.25 |
| TEAM | 16.4 |
| MEWL | ≤ 0.25 |
| QEWD | 4.99 |
| TEGL | 13.2 |
| TEEL | ≤ 0.25 |
| MEAM | 9.82 |
| KSWL | ≤ 0.25 |

| Variant | enrichment ratio |
| --- | --- |
| TEWL | 21.7 |
| TEWD | 13 |
| NEAM | ≤ 0.25 |
| SQYM | ≤ 0.25 |
| VRMI | ≤ 0.25 |
| QHIN | ≤ 0.25 |
| SFID | ≤ 0.25 |
| DARD | ≤ 0.25 |
| RDIV | ≤ 0.25 |
| TEWF | 22 |
| QEWF | ≤ 0.25 |
| NYWF | ≤ 0.25 |
| RLCT | ≤ 0.25 |
| NKEG | ≤ 0.25 |
| AQVA | 14.1 |
| ADVE | ≤ 0.25 |
| VHVI | ≤ 0.25 |
| AIVI | 13 |
| AQVK | ≤ 0.25 |
| AQHE | ≤ 0.25 |
| ICVI | ≤ 0.25 |
| AQRA | ≤ 0.25 |
| WIVI | ≤ 0.25 |
| AQVE | 34.1 |
| AQVI | 18.1 |

| Variant | enrichment ratio |
| --- | --- |
| NQVI | ≤ 0.25 |
| DEDS | ≤ 0.25 |
| DGNR | ≤ 0.25 |
| DLTS | ≤ 0.25 |
| PPKY | ≤ 0.25 |
| ICPL | ≤ 0.25 |
| KKGI | ≤ 0.25 |
| DIWR | ≤ 0.25 |
| HNLR | ≤ 0.25 |
| AQVS | 14 |
| NMVI | ≤ 0.25 |
| AQWG | ≤ 0.25 |
| AKVE | ≤ 0.25 |
| EQVS | ≤ 0.25 |
| AMVI | 16.3 |
| VLVI | ≤ 0.25 |
| AQVC | 9.47 |
| KQVS | ≤ 0.25 |
| AIVE | 12.3 |
| AQVG | 12 |
| RIVE | ≤ 0.25 |
| DFYH | ≤ 0.25 |
| PRHA | ≤ 0.25 |
| KVWY | ≤ 0.25 |
| KKYK | ≤ 0.25 |

| Variant | enrichment ratio |
| --- | --- |
| ETML | ≤ 0.25 |
| NGLV | 6.65 |
| VHLV | ≤ 0.25 |
| APLV | ≤ 0.25 |
| VRLV | ≤ 0.25 |
| SGHK | ≤ 0.25 |
| VGLV | 12.3 |
| SGLV | 17.9 |
| AGLV | 12.7 |
| TGLV | 12.3 |
| RGLV | ≤ 0.25 |
| CFLV | ≤ 0.25 |
| LWQD | ≤ 0.25 |
| FDMF | ≤ 0.25 |
| VNQQ | ≤ 0.25 |
| YCCF | ≤ 0.25 |
| NGGQ | ≤ 0.25 |
| MMPC | ≤ 0.25 |
| LNWD | ≤ 0.25 |
| VQIE | ≤ 0.25 |
| QIPP | ≤ 0.25 |
| GGLV | 13.7 |
| MGLV | 15.2 |
| MGLA | 2.09 |
| NILV | 0.722 |

| Variant | enrichment ratio |
| --- | --- |
| MGLW | ≤ 0.25 |
| GYLV | ≤ 0.25 |
| YFRP | ≤ 0.25 |
| IDDH | ≤ 0.25 |
| FGMD | ≤ 0.25 |
| FGGG | ≤ 0.25 |
| FGMW | ≤ 0.25 |
| FGMG | 0.824 |
| FGMS | 0.618 |
| FGMV | 16.7 |
| FGMQ | 21.1 |
| FGMI | 11.8 |
| FGGQ | 3.04 |
| YKMH | ≤ 0.25 |
| HWMV | ≤ 0.25 |
| RAPQ | ≤ 0.25 |
| ATVM | 6.8 |
| STPC | ≤ 0.25 |
| MGVV | 15.6 |
| TGVV | 0.277 |
| MGGS | 17.9 |
| MGHV | 2.03 |
| MGVK | ≤ 0.25 |
| MGVA | ≤ 0.25 |
| MGWI | 1.07 |

| Variant | enrichment ratio |
| --- | --- |
| TGYF | 1.56 |
| MGYF | 12.2 |
| MGYV | 13.4 |
| MGWV | 6.77 |
| RGYF | ≤ 0.25 |
| MMRA | ≤ 0.25 |
| DQCN | ≤ 0.25 |
| MMLA | ≤ 0.25 |
| ASGS | 3.2 |
| MGCI | 5.38 |
| MGKI | ≤ 0.25 |
| MGGQ | 2.83 |
| MTYQ | 2.5 |
| MGDS | ≤ 0.25 |
| MGKH | ≤ 0.25 |
| MGCV | 14 |
| MGDI | ≤ 0.25 |
| MGGD | ≤ 0.25 |
| MGGH | 20.1 |
| MGGA | 24.1 |
| MGYQ | 14 |
| SGGC | 10.9 |
| HITM | ≤ 0.25 |
| PRMN | ≤ 0.25 |
| EYFG | ≤ 0.25 |

| Variant | enrichment ratio |
| --- | --- |
| DTNW | ≤ 0.25 |
| LCAW | ≤ 0.25 |
| IYCG | ≤ 0.25 |
| MGYI | 13.6 |
| MGYK | ≤ 0.25 |
| MGHI | 19.7 |
| MGYD | ≤ 0.25 |
| TGHL | 7.55 |
| MGYS | 12.2 |
| TGYS | 1.45 |
| MGHL | 19.3 |
| MGWA | ≤ 0.25 |
| MGHF | 0.887 |
| MGDR | ≤ 0.25 |
| GGHL | ≤ 0.25 |
| EVSV | ≤ 0.25 |
| VKDT | ≤ 0.25 |
| DASS | ≤ 0.25 |
| QDGG | ≤ 0.25 |
| RYTL | ≤ 0.25 |
| FSTL | 4.4 |
| TVTL | 15.2 |
| SPTL | ≤ 0.25 |
| GYTL | ≤ 0.25 |
| TMTL | 20.9 |

| Variant | enrichment ratio |
| --- | --- |
| KATL | ≤ 0.25 |
| KSTL | ≤ 0.25 |
| NATL | ≤ 0.25 |
| TYTL | 15.2 |
| TATL | 16.3 |
| NITL | ≤ 0.25 |
| AVIL | 1.98 |
| LGEK | ≤ 0.25 |
| DFEL | ≤ 0.25 |
| FLSP | ≤ 0.25 |
| RASH | ≤ 0.25 |
| CMTL | ≤ 0.25 |
| CFTL | 15.7 |
| TGTL | 13.5 |
| NGTL | ≤ 0.25 |
| GGTL | 5.81 |
| CITL | ≤ 0.25 |
| FIIG | ≤ 0.25 |
| YFRE | ≤ 0.25 |
| YEVE | ≤ 0.25 |
| QPLE | ≤ 0.25 |
| FTLE | 5.91 |
| MKLE | ≤ 0.25 |
| HKLE | ≤ 0.25 |
| AHLE | 12.9 |

| Variant | enrichment ratio |
| --- | --- |
| YELE | 13.8 |
| KALE | ≤ 0.25 |
| TKLE | 12.7 |
| YALE | 14.7 |
| AILE | 2.65 |
| NHLE | ≤ 0.25 |
| PLTV | ≤ 0.25 |
| YFSG | ≤ 0.25 |
| RYRE | ≤ 0.25 |
| SNND | ≤ 0.25 |
| GKDT | ≤ 0.25 |
| PQNK | ≤ 0.25 |
| KRMQ | ≤ 0.25 |
| MKMS | ≤ 0.25 |
| MEMS | 63.4 |
| KKMS | ≤ 0.25 |
| MEMV | 14.8 |
| AIMG | 6.65 |
| MTHV | ≤ 0.25 |
| AKMG | 18.6 |
| MEMW | ≤ 0.25 |
| YYHV | ≤ 0.25 |
| MEHV | 14.3 |
| ADMG | ≤ 0.25 |
| MKMV | ≤ 0.25 |

| Variant | enrichment ratio |
| --- | --- |
| VCGT | ≤ 0.25 |
| VPIR | ≤ 0.25 |
| IAQH | ≤ 0.25 |
| SNQM | 9.41 |
| RNTT | ≤ 0.25 |
| NFHF | ≤ 0.25 |
| RATT | ≤ 0.25 |
| RPPR | ≤ 0.25 |
| QKLG | ≤ 0.25 |
| PTLR | ≤ 0.25 |
| NSHF | ≤ 0.25 |
| MKMG | ≤ 0.25 |
| VEKK | ≤ 0.25 |
| VEMV | 27.4 |
| VEMG | 6.39 |
| MEVG | 4.29 |
| MEMG | 12.8 |
| LQGT | ≤ 0.25 |
| RYHM | ≤ 0.25 |
| FHIH | ≤ 0.25 |
| PDKA | ≤ 0.25 |
| SVGD | ≤ 0.25 |
| KYGW | ≤ 0.25 |
| SVHW | ≤ 0.25 |
| SVGW | 14.4 |

| Variant | enrichment ratio |
| --- | --- |
| SIGW | 11.7 |
| SRGW | 2.5 |
| SYGW | ≤ 0.25 |
| SQGW | ≤ 0.25 |
| SCGW | 20.5 |
| TMAH | 1.31 |
| NNEC | ≤ 0.25 |
| VWTE | ≤ 0.25 |
| RHES | ≤ 0.25 |
| IKSM | ≤ 0.25 |
| WYNQ | ≤ 0.25 |
| MFWL | ≤ 0.25 |
| KANE | ≤ 0.25 |
| TAGE | ≤ 0.25 |
| TAAM | 13.6 |
| YATM | ≤ 0.25 |
| TATI | 5.19 |
| TARM | ≤ 0.25 |
| IAEM | ≤ 0.25 |
| TATM | 27 |
| KAAM | ≤ 0.25 |
| LQEM | ≤ 0.25 |
| TAEM | 25.7 |
| TANE | 18.3 |
| LGLR | ≤ 0.25 |

| Variant | enrichment ratio |
| --- | --- |
| IPIH | ≤ 0.25 |
| IDYN | ≤ 0.25 |
| LPTD | ≤ 0.25 |
| HEFY | ≤ 0.25 |
| DTSM | ≤ 0.25 |
| TACK | 11.6 |
| TANM | 19.5 |
| TANL | 10 |
| KAGL | ≤ 0.25 |
| KANM | ≤ 0.25 |
| TAPM | ≤ 0.25 |
| NAGL | ≤ 0.25 |
| TANS | 11.9 |
| YANM | 0.317 |
| TAWM | 9.41 |
| TANK | ≤ 0.25 |
| TAGL | 12.4 |
